Data published in PubChem BioAssay.
Active and inactive are the calls of the source.

Key:
[1] = optical density shifts of acrAB sulA E. coli – strain DRC41, OD650, 48 h, E. coli filamentation inducer project, primary screen (AID 1152); conditions: higher = more signal, called active from +8 up or from −8 down;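 further: E. coli MC1000 strain DRC41 lacking acrAB efflux pump and sulA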
[2] = probe aLefty1 binding on compound microarray – biochemical, small-molecule microarray, 635/667 nm fluorescence, primary screen (AID 1153); conditions: higher = more signal;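 further: score merges spot fluorescence with signal-to-noise ratio from the scanned slide images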
[3] = plasmodial surface anion channel blockers, osmotic lysis – cell-based, P. falciparum Indochina, OD700, 1 h, primary screen (AID 1154); conditions: P. falciparum Indochina infected RBC osmotic lysis, higher = more signal, called active from +8 up or from −8 down
[4] = plasmodial surface anion channel blockers, osmotic lysis – cell-based, P. falciparum Indochina, OD700, 2 h, primary screen (AID 1155);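 further: lysis reports solute entry through the parasite surface anion channel PSAC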; conditions: P. falciparum Indochina infected erythrocytes, higher = more signal, called active from +8 up or from −8 down
[5] = changes in parasitized red cell lysis, either direction – P. falciparum Indochina, OD700, 3 h, PSAC antagonist project, primary screen (AID 1156); conditions: P. falciparum-infected erythrocytes, osmotic lysis, higher = more signal, called active from +8 up or from −8 down
[6] = plasmodial surface anion channel blockers, osmotic lysis – cell-based, P. falciparum Indochina, OD700, 18 h, primary screen (AID 1157); conditions: P. falciparum Indochina infected erythrocytes, osmotic lysis OD700, 18 h; higher = more signal, called active from +8 up or from −8 down
[7] = S6 kinase pathway phospho-S6 level changes – cell-based, A549, cytoblot, luminescence, serum-stimulated, primary screen (AID 1158); conditions: 5 h, higher = more signal;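 further: serum-stimulated A549 lung adenocarcinoma cells; signal is phosphorylated S6 detected by cytoblot immunostaining with HRP secondary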
[8] = molecular target: NADPH oxidase 2 (Homo sapiens) (UniProt P04839); test: compounds shifting NOX2 Amplex Red fluorescence – cell-based, HEK293-NOX2, PMA-stimulated, NOX inhibitor project, primary screen (AID 1159); conditions: 45 min, higher = more signal, called active from +8 up or from −8 down; further: test concentration not given here
[9] = molecular target: NADPH oxidase 4 (Homo sapiens) (UniProt Q9NPH5); test: compounds shifting NOX4 Amplex Red fluorescence – cell-based, HEK293-NOX4, tetracycline-induced, NOX inhibitor project, primary screen (AID 1160); conditions: HEK293-NOX4, Amplex Red H2O2 fluorescence, 45 min; higher = more signal, called active from +8 up or from −8 down
[10] = molecular target: NADPH oxidase 5 (Homo sapiens) (UniProt Q96PH1); test: compounds shifting NOX5 Amplex Red fluorescence – cell-based, HEK293-NOX5, NOX inhibitor project, primary screen (AID 1161); conditions: HEK293-NOX5, ionomycin, 45 min, higher = more signal
[11] = compound effects on lung adenocarcinoma cell viability – A549, calcein-AM fluorescence, 48 h, basal, profiling panel (AID 1162); conditions: higher = more signal; further: test concentration not given here
[12] = compound effects on differentiated 3T3-L1 adipocyte viability – cell-based, 3T3-L1 adipocytes, calcein-AM fluorescence, 48 h, basal, profiling panel (AID 1163); conditions: 3T3-L1 adipocytes viability, higher = more signal; further: test concentration not given here
[13] = compound effects on hepatocellular carcinoma cell viability – HepG2, calcein-AM fluorescence, 48 h, basal, profiling panel (AID 1164); conditions: higher = more signal; further: test concentration not given here
[14] = compound effects on multiple myeloma cell viability – MM1S, calcein-AM fluorescence, 48 h, basal, profiling panel (AID 1165); conditions: higher = more signal; further: test concentration not given here
[15] = calcein-AM signal in unstimulated myeloma cells – cell-based, calcein-AM fluorescence, 48 h, PK04 Diversity Set, profiling panel (AID 1166); conditions: RPMI8226 myeloma viability, higher = more signal;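 further: cells grown under basal conditions without added stimulus; test concentration not given here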
[16] = JC-1 mitochondrial signal, unstimulated HepG2 cells – cell-based, JC-1 fluorescence, 24 h, 100 nL compound, profiling panel (AID 1167); conditions: HepG2 mitochondrial potential, higher = more signal; further: test concentration not given here
[17] = JC-1 mitochondrial signal, unstimulated adipocytes – cell-based, JC-1 fluorescence, 3T3-L1 adipocytes, 24 h, 100 nL compound, profiling panel (AID 1168); conditions: JC-1 mitochondrial fluorescence, higher = more signal, called active from +8 up or from −8 down; further: test concentration not given here
[18] = JC-1 mitochondrial signal, unstimulated myeloma cells – cell-based, JC-1 fluorescence, RPMI8226, 24 h, 100 nL compound, profiling panel (AID 1169); conditions: JC-1 mitochondrial potential fluorescence, higher = more signal; further: test concentration not given here
[19] = JC-1 mitochondrial signal, unstimulated MM1S myeloma – cell-based, JC-1 fluorescence, 24 h, 100 nL compound, profiling panel (AID 1170); conditions: MM1S mitochondrial potential, higher = more signal; further: test concentration not given here
[20] = resazurin metabolic signal in A549 cells – cell-based, resazurin fluorescence, 24 h, PK04 Diversity Set, profiling panel (AID 1171); conditions: A549 viability, higher = more signal, called active from +8 up or from −8 down; further: test concentration not given here

NADPH oxidase 5 (Homo sapiens), sequence (Q96PH1 whole entry, looked up): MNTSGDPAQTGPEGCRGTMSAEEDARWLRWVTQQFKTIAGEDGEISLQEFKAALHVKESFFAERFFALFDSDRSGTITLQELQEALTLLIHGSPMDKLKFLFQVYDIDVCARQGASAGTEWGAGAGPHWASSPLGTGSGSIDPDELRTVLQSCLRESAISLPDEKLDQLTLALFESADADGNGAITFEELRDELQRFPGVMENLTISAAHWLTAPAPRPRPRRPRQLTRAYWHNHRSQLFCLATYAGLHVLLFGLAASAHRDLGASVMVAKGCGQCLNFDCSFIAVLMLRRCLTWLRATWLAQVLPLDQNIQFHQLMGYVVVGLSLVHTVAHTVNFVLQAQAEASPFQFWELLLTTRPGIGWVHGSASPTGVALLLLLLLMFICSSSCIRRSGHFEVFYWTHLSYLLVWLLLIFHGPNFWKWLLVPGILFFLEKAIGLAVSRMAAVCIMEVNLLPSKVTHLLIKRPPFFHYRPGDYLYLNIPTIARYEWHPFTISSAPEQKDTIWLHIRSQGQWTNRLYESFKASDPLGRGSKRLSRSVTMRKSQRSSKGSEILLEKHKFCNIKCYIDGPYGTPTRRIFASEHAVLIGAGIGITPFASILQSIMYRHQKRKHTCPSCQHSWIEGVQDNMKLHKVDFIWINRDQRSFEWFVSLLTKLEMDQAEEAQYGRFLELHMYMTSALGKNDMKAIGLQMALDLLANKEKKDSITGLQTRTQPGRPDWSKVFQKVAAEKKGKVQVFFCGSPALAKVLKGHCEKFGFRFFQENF
NADPH oxidase 4 (Homo sapiens), sequence (Q9NPH5 whole entry, looked up): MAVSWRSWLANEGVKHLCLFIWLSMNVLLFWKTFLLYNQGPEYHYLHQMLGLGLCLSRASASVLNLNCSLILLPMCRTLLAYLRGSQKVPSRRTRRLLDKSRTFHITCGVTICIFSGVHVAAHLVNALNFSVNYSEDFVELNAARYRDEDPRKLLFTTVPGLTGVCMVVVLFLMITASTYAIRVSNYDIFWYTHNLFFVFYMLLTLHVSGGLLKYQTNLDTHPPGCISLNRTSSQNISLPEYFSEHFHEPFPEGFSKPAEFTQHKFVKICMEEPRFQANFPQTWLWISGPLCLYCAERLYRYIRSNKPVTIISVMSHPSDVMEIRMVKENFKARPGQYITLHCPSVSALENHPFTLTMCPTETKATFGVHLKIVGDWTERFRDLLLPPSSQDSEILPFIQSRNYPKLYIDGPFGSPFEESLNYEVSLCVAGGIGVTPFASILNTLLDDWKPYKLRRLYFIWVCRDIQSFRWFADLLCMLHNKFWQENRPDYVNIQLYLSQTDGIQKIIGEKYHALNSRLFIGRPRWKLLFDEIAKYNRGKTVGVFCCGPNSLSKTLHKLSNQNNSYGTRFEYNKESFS
NADPH oxidase 2 (Homo sapiens), sequence (P04839 whole entry, looked up): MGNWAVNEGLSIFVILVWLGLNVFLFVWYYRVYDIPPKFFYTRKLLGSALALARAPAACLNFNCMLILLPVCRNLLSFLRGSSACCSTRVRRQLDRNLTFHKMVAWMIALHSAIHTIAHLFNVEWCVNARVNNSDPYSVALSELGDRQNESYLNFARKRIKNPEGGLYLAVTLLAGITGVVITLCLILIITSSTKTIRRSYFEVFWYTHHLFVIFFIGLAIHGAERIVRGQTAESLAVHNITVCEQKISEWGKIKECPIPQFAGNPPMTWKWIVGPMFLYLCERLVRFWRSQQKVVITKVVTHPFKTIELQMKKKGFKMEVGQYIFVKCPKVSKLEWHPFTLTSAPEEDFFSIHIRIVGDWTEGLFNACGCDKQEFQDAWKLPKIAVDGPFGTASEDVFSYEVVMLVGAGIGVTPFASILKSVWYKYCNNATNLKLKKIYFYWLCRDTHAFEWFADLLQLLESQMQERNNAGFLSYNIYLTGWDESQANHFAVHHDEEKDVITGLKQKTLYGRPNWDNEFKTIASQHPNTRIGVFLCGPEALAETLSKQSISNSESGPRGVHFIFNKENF

With C=C(COC)/C(=C/C[C@@H](OC(=O)c1ccncc1)c1cccc(OCCO)c1)c1cc(C(=O)OC)ccc1OC the z-score [1] was 0.701 (inactive), the composite z-score [2] was 0.0698 and the z-score [3] was 8.82 (active). For the same compound, the z-score [4] was 4.64 (inactive), the z-score [5] was -3.3 (inactive) and the z-score [6] was 1.53 (inactive). For the same compound, the z-score [7] was -0.88, the z-score [8] was -3.02 (inactive) and the z-score [9] was -0.817 (inactive). It also gave a z-score [10] of -1.23, a z-score [11] of -0.637 and a z-score [12] of -0.628. For the same compound, the z-score [13] was -1.45, the z-score [14] was -2.22 and the z-score [15] was -2.37. For the same compound, the z-score [16] was 1.37, the z-score [17] was -0.109 (inactive) and the z-score [18] was -0.574. The z-score [19] was -1.26 and the z-score [20] was -1.8 (inactive).
With COCCOC(=O)N1C(=O)[C@@]2(c3cc(C#CC4(O)CCCCCC4)ccc31)[C@H](C(=O)NC[C@H](O)c1ccccc1)[C@H]1C(=O)O[C@H](c3ccccc3)[C@H](c3ccccc3)N1[C@@H]2c1ccc(OCCO)cc1 the z-score [1] was 1.07 (inactive), the composite z-score [2] was -0.007 and the z-score [3] was 3.85 (inactive). The z-score [4] was 1.58 (inactive), the z-score [5] was -1.29 (inactive) and the z-score [6] was 1.03 (inactive). The z-score [7] was 0.0102, the z-score [8] was 1.55 (inactive) and the z-score [9] was 1.01 (inactive). The z-score [10] was 0.979, the z-score [11] was -0.248 and the z-score [12] was 0.504. For the same compound, the z-score [13] was -0.466, the z-score [14] was -1.16 and the z-score [15] was -1.91. For the same compound, the z-score [16] was -1.64, the z-score [17] was 1 (inactive) and the z-score [18] was -1.01. The z-score [19] was -1.19 and the z-score [20] was 0.365 (inactive).
With CC(=O)NCCCC[C@@H]1NC(=O)[C@H]2C[C@@H](C(=O)NCCCCCN)[C@@H](c3cccc(OCCO)c3)N2C1=O the z-score [1] was 2.39 (inactive), the composite z-score [2] was 0.262 and the z-score [3] was 1.15 (inactive). For the same compound, the z-score [4] was -1.08 (inactive), the z-score [5] was 1.9 (inactive) and the z-score [6] was -1.98 (inactive). The z-score [7] was 1.36, the z-score [8] was 0.0821 (inactive) and the z-score [9] was 0.793 (inactive). For the same compound, the z-score [10] was 0.875, the z-score [11] was -0.0064 and the z-score [12] was 0.352. It also gave a z-score [13] of 0.491, a z-score [14] of 0.701 and a z-score [15] of 0.948. The z-score [16] was 0.0469, the z-score [17] was 0.408 (inactive) and the z-score [18] was -0.38. For the same compound, the z-score [19] was 0.155 and the z-score [20] was 1.1 (inactive).
With CCOC(=O)C[C@H]1[C@H](OC(=O)c2cc3ccccc3oc2=O)[C@@H](NC(=O)c2ccc3ccccc3n2)c2cc(OCCCO)ccc2N1C(=O)c1ccc2ccccc2n1 the z-score [1] was 1.03 (inactive), the composite z-score [2] was 0.174 and the z-score [3] was 10.8 (active). The z-score [4] was 1.56 (inactive), the z-score [5] was 1.25 (inactive) and the z-score [6] was 0.647 (inactive). For the same compound, the z-score [7] was -0.112, the z-score [8] was 0.786 (inactive) and the z-score [9] was 0.715 (inactive). For the same compound, the z-score [10] was 2.28, the z-score [11] was 0.513 and the z-score [12] was 1.27. It also gave a z-score [13] of 0.717, a z-score [14] of -0.255 and a z-score [15] of -0.719. The z-score [16] was 0.082, the z-score [17] was -0.33 (inactive) and the z-score [18] was -0.115. The z-score [19] was 1.17 and the z-score [20] was -0.82 (inactive).
With C=C(COC)C(=O)CC[C@H](OC(=O)c1ccccc1-c1ccccc1C(=O)O)c1ccc(CO)o1 the z-score [1] was -0.093 (inactive), the composite z-score [2] was -0.0954 and the z-score [3] was 1.77 (inactive). For the same compound, the z-score [4] was 0.404 (inactive), the z-score [5] was 1.38 (inactive) and the z-score [6] was 0.161 (inactive). The z-score [7] was -0.121, the z-score [8] was -0.0961 (inactive) and the z-score [9] was -0.0962 (inactive). It also gave a z-score [10] of -0.0437, a z-score [11] of -0.643 and a z-score [12] of -0.398. The z-score [13] was -0.985, the z-score [14] was 0.232 and the z-score [15] was -0.0416. The z-score [16] was -1.01, the z-score [17] was -0.345 (inactive) and the z-score [18] was 0.12. For the same compound, the z-score [19] was 0.433 and the z-score [20] was -0.256 (inactive).
In the case of CN(C)C(=O)[C@]1(Cc2ccccc2N=[N+]=[N-])N=C(c2ccc(OCCCO)cc2)O[C@@H]1c1ccccc1CN=[N+]=[N-], the z-score [1] is reported as 0.367 (inactive), the composite z-score [2] is reported as 0.81 and the z-score [3] is reported as 29.4 (active). The z-score [4] was 20 (active), the z-score [5] was 3.02 (inactive) and the z-score [6] was 2.16 (inactive). For the same compound, the z-score [7] was 0.915, the z-score [8] was -2.57 (inactive) and the z-score [9] was -0.305 (inactive). For the same compound, the z-score [10] was -1.93, the z-score [11] was -0.409 and the z-score [12] was 1.01. It also gave a z-score [13] of -0.386, a z-score [14] of -2.39 and a z-score [15] of -3.03. The z-score [16] was 0.38, the z-score [17] was -0.286 (inactive) and the z-score [18] was -0.992. The z-score [19] was -1.09 and the z-score [20] was 1.59 (inactive).
In the case of O=C(O)[C@]1(CCS(=O)(=O)c2ccccc2)N=C(c2ccc(OCCCO)cc2)O[C@@H]1c1ccccc1, the z-score [1] is reported as 0.139 (inactive), the composite z-score [2] is reported as 0.528 and the z-score [3] is reported as 11.3 (active). The z-score [4] was 1.11 (inactive), the z-score [5] was 0.327 (inactive) and the z-score [6] was -0.169 (inactive). The z-score [7] was -0.515, the z-score [8] was -0.298 (inactive) and the z-score [9] was 0.578 (inactive). For the same compound, the z-score [10] was 1.1, the z-score [11] was 0.195 and the z-score [12] was 0.103. It also gave a z-score [13] of 0.296, a z-score [14] of -1.2 and a z-score [15] of 1.18. For the same compound, the z-score [16] was -0.509, the z-score [17] was -0.372 (inactive) and the z-score [18] was -0.928. The z-score [19] was 0.0474 and the z-score [20] was 0.704 (inactive).
For O=C1C2C=CC(C(O)c3ccccn3)N(Nc3ccccc3)C2C(=O)N1c1ccccc1 (stereo not given), the z-score [1] was -0.803 (inactive), the composite z-score [2] was 0.0437 and the z-score [3] was 1.67 (inactive). For the same compound, the z-score [4] was 1.27 (inactive), the z-score [5] was -0.167 (inactive) and the z-score [6] was 0.974 (inactive). The z-score [7] was -0.721, the z-score [8] was -1.21 (inactive) and the z-score [9] was -3.92 (inactive). For the same compound, the z-score [10] was -2.84, the z-score [11] was 0.312 and the z-score [12] was -1.46. For the same compound, the z-score [13] was 0.593, the z-score [14] was 0.111 and the z-score [15] was -0.0462. The z-score [16] was -0.568, the z-score [17] was -0.467 (inactive) and the z-score [18] was -0.234. The z-score [19] was -1.11 and the z-score [20] was -0.752 (inactive).
For C=CC[C@]1(C(=O)N2CCOCC2)N=C(c2ccc(OCCCO)cc2)O[C@H]1c1ccccc1CN=[N+]=[N-], the z-score [1] was 0.434 (inactive), the composite z-score [2] was 0.483 and the z-score [3] was 27.9 (active). The z-score [4] was 23.1 (active), the z-score [5] was 3.57 (inactive) and the z-score [6] was 1.89 (inactive). The z-score [7] was -0.0698, the z-score [8] was 1.4 (inactive) and the z-score [9] was 0.226 (inactive). For the same compound, the z-score [10] was -1.32, the z-score [11] was 0.762 and the z-score [12] was 0.399. It also gave a z-score [13] of 1.65, a z-score [14] of -0.0728 and a z-score [15] of -1.62. The z-score [16] was 1.48, the z-score [17] was 0.114 (inactive) and the z-score [18] was -0.977. For the same compound, the z-score [19] was -0.508 and the z-score [20] was -0.119 (inactive).
